From PubChem BioAssay (NCI)
Compounds without any hit were thinned out: in the full panel of roughly 83,000, 20% have a hit.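 Note: values are percent growth. 100 is the growth of untreated cells, values between 100 and 0 indicate rising inhibition; between -100 and 0 indicates cell death.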 Active and inactive are the calls of the source. The calls were made as follows: active = growth percent below 10; inactive = the rest.

Tests used:
Test in all cases: NCI-60 one-dose screen, 48 h (100 = growth as untreated, 0 = no growth, -100 = all killed)
Conditions in all cases: 10 µM unless noted
T-47D breast = system: T-47D breast
BT-549 breast = system: BT-549 breast
MDA-MB-435 melanoma = system: MDA-MB-435 melanoma
SW-620 colon = system: SW-620 colon
MCF7 breast = system: MCF7 breast
HCT-116 colon = system: HCT-116 colon
HCC-2998 colon = system: HCC-2998 colon
KM12 colon = system: KM12 colon

Measured: growth

COc1cc(Br)c(OC)cc1Br
inactive: T-47D breast 82% | BT-549 breast 97.7% | MDA-MB-435 melanoma 105% | SW-620 colon 94.7% | MCF7 breast 63.1% | HCT-116 colon 91.5% | HCC-2998 colon 99.6% | KM12 colon 76.3%

C=C1C(=O)O[C@H]2[C@H]1CC/C(COC(=O)NCCc1ccc(Br)cc1)=C\CC[C@@]1(C)O[C@@H]21
inactive: MDA-MB-435 melanoma 23.9% | HCC-2998 colon 71.1% | KM12 colon 55.4%
active: T-47D breast -21% | BT-549 breast -9.87% | SW-620 colon -55.6% | MCF7 breast 4.4% | HCT-116 colon -72.1%

C=C1C(=O)O[C@H]2[C@H]1CC/C(COC(=O)NCc1ccc(OC)cc1)=C\CC[C@@]1(C)O[C@@H]21
active: SW-620 colon 1.83% | HCT-116 colon -48.7%
inactive: T-47D breast 17.5% | BT-549 breast 29.7% | MDA-MB-435 melanoma 46.9% | MCF7 breast 15.2% | HCC-2998 colon 83.5% | KM12 colon 73.8%

CCN(CC)CCCC(C)N=c1cc(Nc2cc(=NC(C)CCCN(CC)CC)c3cc(OC)ccc3o2)oc2ccc(OC)cc12 (stereo not drawn)
inactive: T-47D breast 25.8%
active: BT-549 breast -69.4% | MDA-MB-435 melanoma -87.4% | SW-620 colon -2.14% | MCF7 breast -26.8% | HCT-116 colon -21.2% | HCC-2998 colon -88.9% | KM12 colon -4.99%

COc1cccc2nc(Nc3ccc(NC(=O)c4ccc5ncccc5c4)cc3)ccc12
inactive: T-47D breast 68% | BT-549 breast 69.7% | MDA-MB-435 melanoma 88.7% | SW-620 colon 97.7% | MCF7 breast 70.3% | HCT-116 colon 84.5% | HCC-2998 colon 96.4% | KM12 colon 65.6%

O=C(c1ccncc1)N1N=C(c2ccc(Cl)cc2)CC1c1c[nH]c2ccccc12 (stereo not drawn)
inactive: T-47D breast 74.8% | BT-549 breast 92.8% | MDA-MB-435 melanoma 99.9% | SW-620 colon 96% | MCF7 breast 70.2% | HCT-116 colon 94.3% | HCC-2998 colon 105% | KM12 colon 96.8%

COc1ccc(-c2nc3sccn3c2-c2ccnc(NCCCNS(=O)(=O)c3ccc4ccccc4c3)n2)cc1
inactive: T-47D breast 32.6% | BT-549 breast 65.3% | MDA-MB-435 melanoma 50% | SW-620 colon 105% | MCF7 breast 52.2% | HCT-116 colon 60.2% | HCC-2998 colon 84.1% | KM12 colon 50.1%

CC(=O)Nc1nc(C(=O)N2N=C(C)/C(=C/c3ccccc3)C2=O)cs1
inactive: T-47D breast 98.6% | BT-549 breast 107% | MDA-MB-435 melanoma 106% | SW-620 colon 107% | MCF7 breast 95.9% | HCT-116 colon 98.3% | HCC-2998 colon 104% | KM12 colon 102%

O=c1oc2cc(OS(=O)(=O)c3ccccc3)c(Cl)cc2c2c1CCCCCC2
inactive: T-47D breast 73.9% | BT-549 breast 79.1% | MDA-MB-435 melanoma 90% | SW-620 colon 98.1% | MCF7 breast 90.6% | HCT-116 colon 74.8% | HCC-2998 colon 106% | KM12 colon 92.1%

NC(=O)c1cccc(N2Cc3ccccc3OC3=C2C(=O)c2c(O)ccc(O)c2C3=O)c1
active: T-47D breast -36.9% | BT-549 breast -56.8% | MDA-MB-435 melanoma -27.3% | SW-620 colon -66.6% | MCF7 breast -22.3% | HCT-116 colon -69.1% | HCC-2998 colon -21.1% | KM12 colon -48.9%

Cc1cccc(-n2c(C)nc3ccc(NC(=O)NCCCl)cc3c2=O)c1
inactive: T-47D breast 103% | BT-549 breast 101% | MDA-MB-435 melanoma 99.2% | SW-620 colon 97.3% | MCF7 breast 86.1% | HCT-116 colon 103% | HCC-2998 colon 114% | KM12 colon 106%

Cc1cccc(NC(=O)c2sc3nc4c(cc3c2N)CCCC4)c1
active: MDA-MB-435 melanoma -22.9%
inactive: T-47D breast 53.5% | BT-549 breast 50.8% | SW-620 colon 36% | MCF7 breast 11.3% | HCT-116 colon 22.3% | HCC-2998 colon 70.6% | KM12 colon 22.9%

NC(=O)NNC(=O)c1ccccc1
inactive: T-47D breast 111% | BT-549 breast 107% | MDA-MB-435 melanoma 105% | SW-620 colon 108% | MCF7 breast 100% | HCT-116 colon 99.7% | HCC-2998 colon 107% | KM12 colon 103%

O=S(=O)(NCCNc1nccc(-c2c(-c3ccccc3)nc3sccn23)n1)c1ccc(O)cc1
inactive: T-47D breast 41.2% | BT-549 breast 48.9% | MDA-MB-435 melanoma 10.5% | SW-620 colon 30% | MCF7 breast 18.5% | HCT-116 colon 21.5% | HCC-2998 colon 64.9% | KM12 colon 21.6%

O=C(O)C(=Cc1c2ccccc2cc2ccccc12)C(=O)O
inactive: T-47D breast 90.5% | BT-549 breast 105% | MDA-MB-435 melanoma 109% | SW-620 colon 105% | MCF7 breast 97.5% | HCT-116 colon 97.7% | HCC-2998 colon 100% | KM12 colon 109%

COC1=CC(c2ccc[nH]2)=N/C1=C\c1[nH]c(C)c(C(=O)CCCCC(=O)NCc2ccccc2)c1C
inactive: T-47D breast 50.5% | BT-549 breast 21.5% | HCC-2998 colon 57.8%
active: MDA-MB-435 melanoma -20% | SW-620 colon -96.7% | MCF7 breast -100% | HCT-116 colon -83.1% | KM12 colon -25.2%

Cc1sc(N=Nc2ccc(N(C)C)cc2)[n+]([O-])c1C
inactive: T-47D breast 95.4% | BT-549 breast 94.3% | MDA-MB-435 melanoma 101% | SW-620 colon 99.3% | MCF7 breast 79.9% | HCT-116 colon 112% | HCC-2998 colon 112% | KM12 colon 91.7%

O=C(Nc1cccc(Cl)c1)c1cc([N+](=O)[O-])ccc1O
inactive: T-47D breast 41.9% | BT-549 breast 66.5% | MDA-MB-435 melanoma 60.4% | SW-620 colon 58.7% | MCF7 breast 42.9% | HCT-116 colon 45.9% | HCC-2998 colon 29.2% | KM12 colon 43.1%

CC(=O)C1CCC(C)=CC1=O (stereo not drawn)
inactive: T-47D breast 90.2% | BT-549 breast 93.3% | MDA-MB-435 melanoma 103% | SW-620 colon 103% | MCF7 breast 88.4% | HCT-116 colon 103% | HCC-2998 colon 103% | KM12 colon 110%

COc1ccc(/C(=N\O)c2cc(OC)c(OC)c(OC)c2)c(OC)c1N
inactive: T-47D breast 45.1% | SW-620 colon 23.4% | MCF7 breast 15.6% | HCC-2998 colon 35.7% | KM12 colon 11.7%
active: BT-549 breast 2.29% | MDA-MB-435 melanoma -66.3% | HCT-116 colon 7.66%

CCOP(=O)(CCN1CCN(CCCCCOc2cc3c(cc2OC)C(=O)N2CCC[C@H]2C=N3)CC1)OCC
inactive: T-47D breast 46% | BT-549 breast 52.5% | MDA-MB-435 melanoma 93.7% | SW-620 colon 63.5% | MCF7 breast 35.9% | HCT-116 colon 80.1% | HCC-2998 colon 80.8% | KM12 colon 111%

CC[C@]1(O)C[C@@H]2CN(Cc3c([nH]c4ccccc34)[C@@](C(=O)OC)(c3cc4c(cc3OC)N(C)[C@H]3[C@@](O)(C(=O)OC)[C@H](OC(C)=O)[C@]5(CC)[C@@H]6C[C@@H]6CN6CC[C@]43[C@@H]65)C2)C1
inactive: T-47D breast 83.3% | SW-620 colon 20.6% | MCF7 breast 14.8%
active: BT-549 breast -23.1% | MDA-MB-435 melanoma -40% | HCT-116 colon 2.43% | HCC-2998 colon 7.42% | KM12 colon -9.75%

CCN(Cc1ccc(CN(CC)C(=O)C(Cl)(Cl)Cl)cc1)C(=O)C(Cl)(Cl)Cl
inactive: T-47D breast 78.2% | BT-549 breast 78.3% | MDA-MB-435 melanoma 83.7% | SW-620 colon 89% | MCF7 breast 89.2% | HCT-116 colon 56.4% | HCC-2998 colon 92.4% | KM12 colon 81.5%

COc1ccc(-c2nc(-c3ccccc3)c(-c3ccccc3)n2C2CC2)cc1OC1CCCCC1
inactive: T-47D breast 58.4% | BT-549 breast 97.3% | MDA-MB-435 melanoma 72.5% | SW-620 colon 58.2% | MCF7 breast 52% | HCT-116 colon 38.8% | HCC-2998 colon 83.2% | KM12 colon 62.2%

CCN(CC)S(=O)(=O)c1ccc2[nH]c(=O)cc(C(=O)Nc3ccc(OC)cc3OC)c2c1
inactive: T-47D breast 101% | BT-549 breast 136% | MDA-MB-435 melanoma 108% | SW-620 colon 108% | MCF7 breast 99.6% | HCT-116 colon 97.3% | HCC-2998 colon 75.3% | KM12 colon 110%

Cn1cc(C=O)c2ccccc21
inactive: T-47D breast 102% | BT-549 breast 106% | MDA-MB-435 melanoma 106% | SW-620 colon 95.1% | MCF7 breast 99.3% | HCT-116 colon 102% | HCC-2998 colon 100% | KM12 colon 102%

O=C(COc1ccccc1)N1N=C(c2ccc(Cl)cc2)CC1c1c[nH]c2ccccc12 (stereo not drawn)
inactive: T-47D breast 51.4% | BT-549 breast 71.3% | MDA-MB-435 melanoma 93.8% | SW-620 colon 54.5% | MCF7 breast 39.7% | HCT-116 colon 68.5% | HCC-2998 colon 103% | KM12 colon 74.1%

COc1ccc2c(c1)NC(=O)CN2c1nc(C)nc2ccccc12
active: BT-549 breast 1.24% | MDA-MB-435 melanoma 1.13% | HCT-116 colon 0.468% | KM12 colon 8.92%
inactive: T-47D breast 55.5% | SW-620 colon 22% | MCF7 breast 14.9% | HCC-2998 colon 16.6%

CCNC(=O)CCCCC(=O)c1c(C)[nH]c(/C=C2\N=C(c3ccc[nH]3)C=C2OC)c1C
inactive: HCC-2998 colon 48.6%
active: T-47D breast -46.3% | BT-549 breast -36.1% | MDA-MB-435 melanoma -18.4% | SW-620 colon -65.4% | MCF7 breast -17.4% | HCT-116 colon -100% | KM12 colon -56.9%

CCCCCCCCCCCCNC(=S)N/N=C/c1ccc(Cl)c(Cl)c1
inactive: T-47D breast 94.9% | BT-549 breast 120% | MDA-MB-435 melanoma 98.8% | SW-620 colon 110% | MCF7 breast 102% | HCT-116 colon 102% | HCC-2998 colon 106% | KM12 colon 102%

CCOC(=O)c1cc(/C(=N\O)c2cc(OC)c(OC)c(OC)c2)n2cc(C)cc(C)c12
inactive: T-47D breast 26.9% | BT-549 breast 28.6% | SW-620 colon 13.3% | MCF7 breast 13.6% | HCC-2998 colon 67.5% | KM12 colon 20.7%
active: MDA-MB-435 melanoma -22.7% | HCT-116 colon -6.14%
